This passage reports binding signal results from PMC7862700, “An all-to-all approach to the identification of sequence-specific readers for epigenetic DNA modifications on cytosine”.

Assay in all cases: DAPPL (digital affinity profiling via proximity ligation, sequencing); 10 mM Tris-HCl pH 7.5, 50 mM NaCl, 1 mM DTT, 4% glycerol, room temperature, 30 min; GST-TFs on glutathione beads, 16-mer random dsDNA library, 0.1% formaldehyde crosslink after washing; high values mean tight binding
What all share (details): protein: recombinant; tags: N-terminal GST; dsDNA, one strand shown

One assay concerns the target T1, ERF (Homo sapiens, UniProt P50548 1-548).
T1 sequence: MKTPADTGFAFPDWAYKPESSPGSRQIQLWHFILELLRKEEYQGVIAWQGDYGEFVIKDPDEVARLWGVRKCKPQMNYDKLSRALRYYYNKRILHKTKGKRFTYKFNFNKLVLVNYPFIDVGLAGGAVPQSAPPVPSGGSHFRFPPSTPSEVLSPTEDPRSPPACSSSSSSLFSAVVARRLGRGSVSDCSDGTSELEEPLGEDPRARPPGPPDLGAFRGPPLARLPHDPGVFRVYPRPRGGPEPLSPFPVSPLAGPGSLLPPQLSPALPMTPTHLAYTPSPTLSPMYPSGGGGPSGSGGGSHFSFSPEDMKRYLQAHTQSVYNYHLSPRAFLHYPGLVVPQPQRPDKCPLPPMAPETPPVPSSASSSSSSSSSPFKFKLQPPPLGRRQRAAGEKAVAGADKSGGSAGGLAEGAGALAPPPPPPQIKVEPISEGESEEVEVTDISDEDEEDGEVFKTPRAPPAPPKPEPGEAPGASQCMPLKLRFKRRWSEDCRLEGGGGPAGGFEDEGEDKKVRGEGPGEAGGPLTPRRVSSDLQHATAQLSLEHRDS
The essentials: (§1)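 Human transcription factors fused to GST were expressed in yeast, captured on glutathione beads, given DNA barcodes and pooled with a GST-only negative control. Pools were incubated with 200 nmole of a 16-mer random double-stranded DNA library in Tris/NaCl/DTT/glycerol buffer at room temperature for 30 min. They were then washed, crosslinked with 0.1% formaldehyde, proximity-ligated (BsaI/T4 ligase, 1 h, 37 °C), PCR-amplified and sequenced on an Illumina NextSeq500. Binding signal is each 6-mer's read frequency for a factor divided by its frequency for the GST control.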

Another assay concerns the target T2, ETV3L (Homo sapiens, UniProt Q6ZN32 1-361).
T2 sequence: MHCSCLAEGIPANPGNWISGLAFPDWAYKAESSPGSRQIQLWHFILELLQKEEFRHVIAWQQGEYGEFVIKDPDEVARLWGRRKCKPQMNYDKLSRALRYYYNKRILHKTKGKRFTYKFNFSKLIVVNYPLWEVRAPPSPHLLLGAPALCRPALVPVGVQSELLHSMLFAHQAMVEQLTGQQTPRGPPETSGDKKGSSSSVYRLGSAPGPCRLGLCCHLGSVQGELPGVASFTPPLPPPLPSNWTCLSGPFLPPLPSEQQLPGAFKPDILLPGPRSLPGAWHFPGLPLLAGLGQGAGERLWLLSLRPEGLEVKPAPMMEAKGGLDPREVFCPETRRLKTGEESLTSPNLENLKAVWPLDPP
The essentials:
as §1

A further assay deals with T3, ETS2 (Homo sapiens, UniProt P15036 1-469).
T3 sequence: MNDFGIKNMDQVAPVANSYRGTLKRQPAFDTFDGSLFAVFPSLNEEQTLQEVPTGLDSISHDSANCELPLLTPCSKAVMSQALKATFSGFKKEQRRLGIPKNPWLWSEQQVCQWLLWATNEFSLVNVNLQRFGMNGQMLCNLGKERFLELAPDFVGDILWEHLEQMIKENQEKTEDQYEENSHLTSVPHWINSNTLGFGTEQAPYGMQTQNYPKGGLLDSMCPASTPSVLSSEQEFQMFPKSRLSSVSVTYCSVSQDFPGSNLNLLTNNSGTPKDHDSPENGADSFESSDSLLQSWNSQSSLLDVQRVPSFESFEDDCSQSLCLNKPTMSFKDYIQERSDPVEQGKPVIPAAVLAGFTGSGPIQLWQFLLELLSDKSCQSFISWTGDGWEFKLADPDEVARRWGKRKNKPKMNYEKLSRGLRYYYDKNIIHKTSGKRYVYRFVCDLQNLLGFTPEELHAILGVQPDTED
The essentials: as §1

The next assay concerns the target T4, SPDEF (Homo sapiens, UniProt O95238 1-335).
T4 sequence: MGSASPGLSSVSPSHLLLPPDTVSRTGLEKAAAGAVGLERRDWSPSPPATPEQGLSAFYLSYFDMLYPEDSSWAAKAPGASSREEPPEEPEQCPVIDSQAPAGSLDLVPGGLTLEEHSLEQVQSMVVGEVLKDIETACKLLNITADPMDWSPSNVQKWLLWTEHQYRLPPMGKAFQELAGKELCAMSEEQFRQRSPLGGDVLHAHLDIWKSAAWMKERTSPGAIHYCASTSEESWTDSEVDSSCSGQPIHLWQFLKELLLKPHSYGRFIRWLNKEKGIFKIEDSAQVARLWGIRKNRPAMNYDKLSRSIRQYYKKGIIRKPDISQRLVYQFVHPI
Summed up: as §1

The next assay deals with T5, ETV7 (Homo sapiens, UniProt Q9Y603 1-341).
T5 sequence: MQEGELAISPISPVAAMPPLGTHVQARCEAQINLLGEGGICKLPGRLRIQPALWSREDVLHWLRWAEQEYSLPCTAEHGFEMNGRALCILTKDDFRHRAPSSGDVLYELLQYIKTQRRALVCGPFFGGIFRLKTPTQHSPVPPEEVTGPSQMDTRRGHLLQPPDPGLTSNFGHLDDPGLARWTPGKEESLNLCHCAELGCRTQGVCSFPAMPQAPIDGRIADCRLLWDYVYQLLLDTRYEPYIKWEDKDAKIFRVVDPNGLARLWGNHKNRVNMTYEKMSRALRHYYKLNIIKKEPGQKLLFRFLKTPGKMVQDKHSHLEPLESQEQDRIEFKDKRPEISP
Summed up: as §1

A further assay deals with T6, ELF5 (Homo sapiens, UniProt Q9UKW6-2 1-255).
T6 sequence: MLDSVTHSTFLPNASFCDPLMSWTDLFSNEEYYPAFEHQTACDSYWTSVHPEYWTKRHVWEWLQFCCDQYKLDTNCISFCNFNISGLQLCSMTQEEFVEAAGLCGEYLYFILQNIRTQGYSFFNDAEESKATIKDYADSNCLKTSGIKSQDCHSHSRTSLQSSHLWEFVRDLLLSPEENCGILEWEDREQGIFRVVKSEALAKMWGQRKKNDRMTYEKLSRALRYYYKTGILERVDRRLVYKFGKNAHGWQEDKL
The essentials:
as §1

In the next assay the target is T7, ETV3 (Homo sapiens, UniProt P41162-2 1-143).
T7 sequence: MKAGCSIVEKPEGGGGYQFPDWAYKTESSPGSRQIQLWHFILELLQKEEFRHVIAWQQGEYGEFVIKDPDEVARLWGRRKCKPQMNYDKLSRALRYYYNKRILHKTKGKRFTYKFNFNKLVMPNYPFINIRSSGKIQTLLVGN
The essentials: as §1

The target in another assay is ETV6 (Homo sapiens, UniProt P41212 1-452). Summed up:
as §1

Chain of ETV6 (P41212 whole entry): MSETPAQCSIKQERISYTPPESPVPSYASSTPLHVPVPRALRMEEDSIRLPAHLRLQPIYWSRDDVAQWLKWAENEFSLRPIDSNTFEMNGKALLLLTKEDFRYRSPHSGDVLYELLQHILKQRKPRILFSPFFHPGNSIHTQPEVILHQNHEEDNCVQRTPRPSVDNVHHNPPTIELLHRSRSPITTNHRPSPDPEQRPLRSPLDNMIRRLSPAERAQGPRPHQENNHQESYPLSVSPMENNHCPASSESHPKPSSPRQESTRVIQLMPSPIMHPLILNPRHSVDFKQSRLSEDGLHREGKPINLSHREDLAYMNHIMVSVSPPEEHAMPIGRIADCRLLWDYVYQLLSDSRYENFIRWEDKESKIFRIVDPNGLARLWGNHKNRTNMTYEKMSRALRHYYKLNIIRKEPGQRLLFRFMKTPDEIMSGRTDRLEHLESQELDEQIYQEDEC

In the case of AAGATA, the binding signal with ERF was 1.17 fold enrichment (6-mer frequency, TF over GST control); with ETV3L it was 1.09 fold enrichment (6-mer frequency, TF over GST control); with ETS2 it was 1.1 fold enrichment (6-mer frequency, TF over GST control); with SPDEF, 1.1 fold enrichment (6-mer frequency, TF over GST control); with ETV7, 1.1 fold enrichment (6-mer frequency, TF over GST control); with ELF5 it was 1.07 fold enrichment (6-mer frequency, TF over GST control). Also, the binding signal with ETV3 is 1.11 fold enrichment (6-mer frequency, TF over GST control); with ETV6, 1.14 fold enrichment (6-mer frequency, TF over GST control).

Turning to TGAAAC, the binding signal in the assay with ERF is 1.17 fold enrichment (6-mer frequency, TF over GST control); in the assay with ETV3L, 1.17 fold enrichment (6-mer frequency, TF over GST control); in the assay with ETS2 it was 1.3 fold enrichment (6-mer frequency, TF over GST control); in the assay with SPDEF it was 1.28 fold enrichment (6-mer frequency, TF over GST control); with ETV7, 1.28 fold enrichment (6-mer frequency, TF over GST control); with ELF5, 1.15 fold enrichment (6-mer frequency, TF over GST control). Also, the binding signal with ETV3 is 1.28 fold enrichment (6-mer frequency, TF over GST control); with ETV6, 1.13 fold enrichment (6-mer frequency, TF over GST control).

With TATAAC, the binding signal in the assay with ERF is 1.18 fold enrichment (6-mer frequency, TF over GST control); with ETV3L it was 1.21 fold enrichment (6-mer frequency, TF over GST control); with ETS2, 1.25 fold enrichment (6-mer frequency, TF over GST control); in the assay with SPDEF, 1.25 fold enrichment (6-mer frequency, TF over GST control); with ETV7, 1.26 fold enrichment (6-mer frequency, TF over GST control); with ELF5, 1.25 fold enrichment (6-mer frequency, TF over GST control). Further, the binding signal was 1.25 fold enrichment (6-mer frequency, TF over GST control) with ETV3 and 1.19 fold enrichment (6-mer frequency, TF over GST control) with ETV6.

Take TTTGTG: the binding signal in the assay with ERF is 1.23 fold enrichment (6-mer frequency, TF over GST control); with ETV3L, 1.12 fold enrichment (6-mer frequency, TF over GST control); with ETS2, 1.11 fold enrichment (6-mer frequency, TF over GST control); with SPDEF, 1.23 fold enrichment (6-mer frequency, TF over GST control); with ETV7, 1.2 fold enrichment (6-mer frequency, TF over GST control); with ELF5, 1.18 fold enrichment (6-mer frequency, TF over GST control). The binding signal in the assay with ETV3 was 1.13 fold enrichment (6-mer frequency, TF over GST control); with ETV6 it was 1.14 fold enrichment (6-mer frequency, TF over GST control).

Take TGCTGA: the binding signal is 1.03 fold enrichment (6-mer frequency, TF over GST control) in the assay with ERF; 1.05 fold enrichment (6-mer frequency, TF over GST control) with ETV3L; 1.11 fold enrichment (6-mer frequency, TF over GST control) with ETS2; 1.11 fold enrichment (6-mer frequency, TF over GST control) in the assay with SPDEF; 1.07 fold enrichment (6-mer frequency, TF over GST control) with ETV7; 1 fold enrichment (6-mer frequency, TF over GST control) with ELF5. For the same sequence, the binding signal with ETV3 is 1.12 fold enrichment (6-mer frequency, TF over GST control); in the assay with ETV6 it was 1.01 fold enrichment (6-mer frequency, TF over GST control).

In the case of ACGGCT, the binding signal with ERF was 1.16 fold enrichment (6-mer frequency, TF over GST control); in the assay with ETV3L, 1.23 fold enrichment (6-mer frequency, TF over GST control); with ETS2 it was 1.19 fold enrichment (6-mer frequency, TF over GST control); in the assay with SPDEF it was 1.18 fold enrichment (6-mer frequency, TF over GST control); with ETV7 it was 1.03 fold enrichment (6-mer frequency, TF over GST control); with ELF5, 1.07 fold enrichment (6-mer frequency, TF over GST control). Besides, the binding signal was 1.11 fold enrichment (6-mer frequency, TF over GST control) with ETV3 and 1.16 fold enrichment (6-mer frequency, TF over GST control) with ETV6.

In the case of ATTAGG, the binding signal was 1.26 fold enrichment (6-mer frequency, TF over GST control) in the assay with ERF; 1.12 fold enrichment (6-mer frequency, TF over GST control) in the assay with ETV3L; 1.06 fold enrichment (6-mer frequency, TF over GST control) with ETS2; 1.11 fold enrichment (6-mer frequency, TF over GST control) with SPDEF; 1.15 fold enrichment (6-mer frequency, TF over GST control) with ETV7; 1.12 fold enrichment (6-mer frequency, TF over GST control) in the assay with ELF5. The binding signal with ETV3 is 1.06 fold enrichment (6-mer frequency, TF over GST control); in the assay with ETV6, 1.09 fold enrichment (6-mer frequency, TF over GST control).
